{"source": "PubChem BioAssay (Tox21)", "note": "Inconclusive results are not listed. Where a call stands in place of a potency, no number is given. Calls of active or inactive are those of the source. The call rests on the fitted dose curve; in most records, active means well fitted activation curve with a large enough effect in the repeat runs; inconclusive means weak or mixed curves; inactive means flat fitted curve, though single readings scatter.", "data": [{"experiment": "A CellTox Green Cytotoxicity Assay to monitor cytotoxicity in HEK293 cells - 8 hour (AID 1224884); further: nearly all actives have a fitted effect of over 35% in size", "settings": "CellTox Green fluorescence; series mostly up to 76.8 µM", "text": "National Center for Advancing Translational Sciences [NCATS]\nNIH Chemical Genomics Center [NCGC]\nU.S. Environmental Protection Agency [EPA]\nNational Institutes of Environmental Health Sciences [NIEHS]\nNational Toxicology Program [NTP]\nCell-based models are critical for drug discovery. Determining the natural cytotoxic effects resulting from test compounds is an essential research activity. A CellTox Green Cytotoxicity Assay to monitor cytotoxicity in real time of continues cell culture during 40 hours of the compound treatment was used to screen Tox21 10K library compounds in Hek293 cells. CellTox Green Cytotoxicity Assay is a nonlytic, homogeneous, biofluorescent method to measure cytotoxicity in cell culture after experimental manipulation. The assay system uses a proprietary asymmetric cyanine dye that is excluded from viable cells but preferentially stains the dead cell's DNA. […] Viable cells produce no appreciable increases in fluorescence. Therefore, the fluorescence signal produced by the binding interaction with dead cell DNA is proportional to cytotoxicity.\nThe mixture of Hek293 cell suspension and reagents were dispensed at 600cells/6 ul/well in 1536-well tissue culture treated black solid bottom plates using a Multidrop dispenser. After the assay plates were incubated at a 37 C/5% CO2 incubator for 5 hours, 23 nL of compounds dissolved in DMSO, positive and negative controls was transferred to the assay plate by a pintool work station. The plates were incubated at 37 C for 40 hours. The fluorescence intensity were measured at 0h, 8h, 16h, 24h, 32h and 40h time points using ViewLux plate reader during compound treatment.", "values": [{"smiles": "CCCCCCCCCCCCCCCCCCCl", "cytotoxicity increase": "13.7% [at 6.97 µM] (inactive)"}, {"smiles": "O=C1CCCN1CCO", "Potency": "inactive"}, {"smiles": "CCC(C)C1N=C(C)C(C)S1", "note": "(stereo not given)", "Potency": "inactive"}, {"smiles": "Oc1ccc(Oc2ccccc2)cc1", "Potency": "inactive"}, {"smiles": "COc1cc(CNC(=O)CCCC/C=C/C(C)C)ccc1O", "Potency": "inactive"}, {"smiles": "COc1ccc(C(=O)Nc2ccccc2)cc1[N+](=O)[O-]", "Potency": "inactive"}, {"smiles": "O=C(O)CNc1ccccc1", "Potency": "inactive"}, {"smiles": "CCCCCCCCNC", "Potency": "inactive"}, {"smiles": "Nc1ncnc2c1ncn2[C@@H]1O[C@H](CO)[C@@H](O)[C@H]1O", "Potency": "inactive"}, {"smiles": "CCC(C)CCCC(C)(C)O", "note": "(stereo not given)", "Potency": "inactive"}, {"smiles": "O=C(c1ccco1)N1CCNCC1", "Potency": "inactive"}, {"smiles": "O=C(OC1C[C@H]2CC[C@@H](C1)[N+]21CCCC1)C(O)(c1ccccc1)c1ccccc1", "note": "(stereo not given in full)", "Potency": "inactive"}, {"smiles": "CC(O)CN", "note": "(stereo not given)", "Potency": "inactive"}, {"smiles": "CC(C(=O)O)c1ccc2c(c1)Cc1cccnc1O2", "note": "(stereo not given)", "Potency": "inactive"}, {"smiles": "CC(CCl)OC(C)CCl", "note": "(stereo not given)", "Potency": "inactive"}, {"smiles": "CCCCC(CC)COCCC#N", "note": "(stereo not given)", "Potency": "inactive"}, {"smiles": "CC(C)(C)c1cc(C=O)cc(C(C)(C)C)c1O", "Potency": "inactive"}, {"smiles": "CC(=O)Oc1cccc2c1C(=O)c1c(OC(C)=O)cc(C(=O)O)cc1C2=O", "Potency": "inactive"}, {"smiles": "CC1=CC(=C(c2ccc(N)cc2)c2ccc(N)cc2)C=CC1=N", "cytotoxicity increase": "-4.58% [at 6.97 µM] (inactive)"}, {"smiles": "CCOc1ccccc1O", "Potency": "inactive"}, {"smiles": "CCCCCCCCCCCCN1CCOCC1", "Potency": "inactive"}, {"smiles": "Nc1ccc(-c2ccc(F)cc2)cc1", "Potency": "inactive"}, {"smiles": "N#CCCCC(C#N)CCC#N", "note": "(stereo not given)", "Potency": "inactive"}, {"smiles": "C[C@]12CCC(=O)C=C1[C@@H]1C[C@@H]1[C@H]1[C@@H]3[C@@H]4C[C@@H]4[C@@]4(CCC(=O)O4)[C@@]3(C)CC[C@@H]12", "Potency": "inactive"}, {"smiles": "CC(C)CC(C)(C)C", "Potency": "inactive"}, {"smiles": "Cc1ccc(S(=O)(=O)NC(=O)NC2CCCC2)cc1", "Potency": "inactive"}, {"smiles": "CCC(=O)O[C@@H]1C[C@H]2CC[C@]1(C)C2(C)C", "Potency": "inactive"}, {"smiles": "OCCCO", "Potency": "inactive"}, {"smiles": "O=C(O)c1ccc2cc(O)ccc2c1", "Potency": "inactive"}, {"smiles": "CCC(=O)O[C@]1(C(=O)COC)[C@@H](C)C[C@H]2[C@@H]3CCC4=CC(=O)C=C[C@]4(C)C3(F)[C@@H](O)C[C@@]21C", "note": "(stereo not given in full)", "Potency": "inactive"}, {"smiles": "Cc1cccc(C)c1NC(=O)CN1CCCC1", "Potency": "inactive"}, {"smiles": "CC(C)=CCCC(C)C=O", "note": "(stereo not given)", "Potency": "inactive"}, {"smiles": "CC(C)NC(=O)c1ccccc1N", "Potency": "inactive"}, {"smiles": "C/C(=C\\C(C)CC(C)CC(C)C)C1CC(=O)OC1=O", "note": "(stereo not given)", "Potency": "inactive"}, {"smiles": "CCCCCCCCOCCCN", "Potency": "inactive"}, {"smiles": "COc1ccc(C(=O)c2ccc(C)cc2)c(O)c1", "Potency": "inactive"}, {"smiles": "Nc1ccc(C(=O)Oc2ccccc2)c(O)c1", "Potency": "inactive"}, {"smiles": "c1ccc(CN(Cc2ccccc2)Cc2ccccc2)cc1", "Potency": "inactive"}, {"smiles": "CCCOC(C)=O", "Potency": "inactive"}, {"smiles": "CC1(C)CC(O)CC(C)(C)N1[O]", "Potency": "inactive"}]}]}
